What all share (experiment): PBM binding z-score (relative to random genomic background probes); higher = stronger binding; sequences stand for … in GC…GCGATTGACAGCGTAGAATGAAGG
The subject of assay [1] is PPARg:RXRa DBDmut IVT, anti-RXR (DBD mutation: RXRa K156A/R161A, NR concentration 270 nM, RXRa partner concentration 90 nM). The gist of the method: (§1)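 Probes were double-stranded and carried 34-nt variable regions with direct-repeat seeds, single-nucleotide variants, half-site ablations and random human genomic background sequences, printed on custom Agilent 4×180K protein-binding microarrays. Arrays were incubated 1 h with ligand-free nuclear receptor dimers in PBS pH 7.4, 2% milk, 0.02% Triton X-100, 1 mM DTT, 0.2 mg/mL BSA and 0.4 mg/ml salmon testes DNA. Antibodies against each partner (one per run) detected binding, and scanned fluorescence was regression-normalized. Binding z-scores use the random background probes as reference.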

The test system of assay [2] is PPARg:RXRa IVT, anti-PPARg (NR concentration 270 nM, RXRa partner concentration 90 nM). The gist of the method: as §1
The test system of assay [3] is PPARg DBDmut:RXRa IVT, anti-PPARg (DBD mutation: PPARg1 K132A/R137A, NR concentration 270 nM, RXRa partner concentration 90 nM). The gist of the method: as §1
Assay [4] has as its system PPARg DBDmut IVT, anti-PPARg (DBD mutation: PPARg1 K132A/R137A, NR concentration 270 nM). The gist of the method: as §1
Assay [5] deals with PPARg homodimer (NR concentration 180 nM). The method, boiled down:
as §1

In assay [6] the test system is PXR:RXRa (NR concentration 270 nM, RXRa partner concentration 90 nM). The method, boiled down: as §1
Assay [7] has as its system PXR homodimer (NR concentration 270 nM). The method, boiled down: as §1
In assay [8] the test system is RARa:RXR (NR concentration 270 nM, RXRa partner concentration 90 nM). The gist of the method: as §1
For assay [9], the system named is RARa homodimer (NR concentration 270 nM). The method, boiled down: as §1
The subject of assay [10] is RARb:RXRa (NR concentration 270 nM, RXRa partner concentration 90 nM). The method, boiled down: as §1
For assay [11], the system named is RARb homodimer (NR concentration 270 nM). The gist of the method: as §1
Assay [12] concerns RARg:RXRa (NR concentration 270 nM, RXRa partner concentration 90 nM). The gist of the method:
as §1

Assay [13] deals with RARg homodimer (NR concentration 270 nM). The gist of the method:
as §1

In assay [14] the test system is RXRa DBDmut IVT, anti-RXR (DBD mutation: RXRa K156A/R161A, NR concentration 90 nM). The method, boiled down:
as §1

Assay [15] relates to RXRa homodimer (NR concentration 180 nM). The method, boiled down:
as §1

The test system of assay [16] is THRa:RXRa (NR concentration 90 nM, RXRa partner concentration 90 nM). The method, boiled down:
as §1

In assay [17] the test system is THRa homodimer (NR concentration 90 nM). The method, boiled down: as §1
The test system of assay [18] is VDR homodimer (NR concentration 270 nM). The method, boiled down:
as §1

We go through eight sequences from the supplement of paper PMC6555819.

As for ACTAGCAGGCGAAGTTTGGGTCACTCAAACAAAG, the PBM binding z-score in [1] was -0.461; in assay [2] it was 0.0553; in [3], -0.763; in assay [4], -1.05; in assay [5], -0.0559; in [6], 0.583. In addition, the PBM binding z-score was -0.27 in [7]; 1.15 in assay [8]; -0.491 in assay [9]; 1.14 in [10]; 1.48 in assay [11]; 0.795 in assay [12]. The PBM binding z-score is 0.54 in assay [13]; -0.3 in assay [14]; 0.656 in [15]; 1.91 in [16]; 0.813 in [17]; -0.246 in assay [18].

For CCGACTGGGGCAGAAAGGTTACCATTCCATCCGG, the PBM binding z-score was 1.94 in assay [1]; 1.83 in assay [2]; -1 in [3]; -1.28 in [4]; 0.284 in assay [5]; 0.744 in [6]. The PBM binding z-score in [7] is -0.202; in assay [8], 1.33; in [9] it was 0.0232; in assay [10], 1.52; in [11], 1.92; in assay [12] it was 1.35. The PBM binding z-score in assay [13] was 1; in assay [14], -0.71; in assay [15], 1.3; in assay [16], 0.555; in assay [17], -0.451; in assay [18], -0.34.

Consider TCTTGTAGATCAACAGGAGGTTATGAAAGATCGA, for which the PBM binding z-score in assay [1] was 1.42; in assay [2], 0.582; in assay [3], 0.881; in [4], 1.46; in [5], -0.255; in assay [6], 0.762. The PBM binding z-score was -0.367 in [7]; 0.694 in assay [8]; -0.449 in assay [9]; 0.283 in assay [10]; 0.222 in assay [11]; 0.765 in assay [12]. Moreover, the PBM binding z-score in assay [13] is 0.211; in assay [14], 0.368; in assay [15] it was 0.889; in assay [16], 0.76; in assay [17] it was -0.681; in assay [18] it was -0.167.

As for ACAGACAGGTGAGTGAAGGTAAATCAGCTGGACG, the PBM binding z-score in assay [1] is 0.437; in assay [2] it was 0.547; in assay [3] it was -0.117; in assay [4], 0.0853; in assay [5] it was 0.0194; in assay [6], -0.359. Moreover, the PBM binding z-score in assay [7] is -0.168; in [8] it was 0.0806; in assay [9], -0.397; in [10] it was 0.388; in [11] it was -0.00718; in assay [12], 0.297. Besides, the PBM binding z-score in assay [13] is 0.417; in assay [14], -0.64; in [15], 0.24; in assay [16] it was 1.31; in assay [17], -0.577; in assay [18], -0.366.

Turning to CCTATTAGTTGACCATAAGGGCAACCTAAGCTCG, the PBM binding z-score was 0.374 in assay [1]; 0.836 in [2]; 0.365 in assay [3]; 0.874 in [4]; 1.32 in [5]; 0.876 in assay [6]. Also, the PBM binding z-score in assay [7] is 0.98; in assay [8], 1.49; in assay [9], 2.27; in assay [10], 1.57; in assay [11] it was 2.22; in assay [12], 1.47. Moreover, the PBM binding z-score in [13] was 1.24; in assay [14], 0.437; in assay [15], 0.949; in assay [16] it was 2.16; in assay [17], 1.8; in assay [18], 0.755.

As for CGTCCAAGGTCAGCAGGTCAGGGAAAGCGACGTG, the PBM binding z-score is 3.07 in assay [1]; 3.53 in [2]; -0.625 in assay [3]; -0.856 in assay [4]; 4.09 in assay [5]; 3.83 in assay [6]. Also, the PBM binding z-score in [7] stood at 0.492; in assay [8], 5.33; in assay [9], 1.3; in assay [10] it was 5.27; in [11], 5.01; in assay [12] it was 6.64. For the same sequence, the PBM binding z-score in [13] turned out to be 7.24; in [14], 2.62; in [15] it was 5.64; in assay [16] it was 3.84; in [17] it was 2.59; in [18] it was 1.53.

As to CCTACTGGGCCATCCAGAGGTCATTGATCATATG, the PBM binding z-score was found to be 4.14 in [1]; 4.6 in assay [2]; 0.419 in assay [3]; 0.464 in assay [4]; 2.88 in assay [5]; 5.05 in assay [6]. Besides, the PBM binding z-score was 2.23 in assay [7]; 4.9 in assay [8]; 0.594 in assay [9]; 3.21 in [10]; 4.32 in assay [11]; 4.63 in [12]. Further, the PBM binding z-score in [13] turned out to be 3.39; in assay [14], 0.256; in [15] it was 3.69; in assay [16], 3.29; in assay [17] it was 1.41; in assay [18], 3.33.

As for CCTACTGGCCCAAAAAGGTCATTGATGCCGATAA, the PBM binding z-score is 0.453 in [1]; 1.52 in assay [2]; -0.0321 in [3]; -0.749 in [4]; 3.4 in assay [5]; 4.99 in assay [6]. Further, the PBM binding z-score was determined as 2.07 in assay [7]; 5.65 in assay [8]; 2.16 in [9]; 3.99 in assay [10]; 4.52 in assay [11]; 4.52 in assay [12]. The PBM binding z-score is 4.12 in [13]; 0.618 in assay [14]; 5.25 in [15]; 3.39 in assay [16]; 1.13 in assay [17]; 2.65 in [18].
